HT1080-NT tox = kills 2HG-producing HT-1080-NT fibrosarcoma cells. 1.6% of 360,000 active. Potency, µM (top dose mostly 46.1 µM), without a hit: top-dose activity, negative = less viability, actives largely listed as cytotoxic. HT-1080-NT fibrosarcoma viability, CellTiter-Glo ATP luminescence, 48 h. AID 686970;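 note: NT is the 2HG producing partner of a matched IDH1 knockdown line; potency is the fitted concentration of half-maximal effect; 0% = DMSO-treated cells and -100% = media-only wells without cells; nearly all actives have a fitted effect of over 55% in size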
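Toxicity toward the 2HG-producing NT line was scored as %Activity, normalised to DMSO and no-cell wells, from CellTiter-Glo luminescence after 48 hours' treatment.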
DT40 TDP1 CPT = growth inhibition of DT40 Tdp1-/-;hTDP1 cells with camptothecin (screen for TDP1 inhibitors) | chicken DT40 Tdp1-/-;hTDP1 cells + 20 nM CPT, ATP luminescence, 48 h | Potency, µM (titrated, usually from 46.2 µM), for inactives: at the highest dose activity change, negative = growth inhibition, usual class: inhibitors | 12% of 420,000 active | AID 686979; note: potency is the fitted concentration of half-maximal effect; nearly all actives have a fitted effect of over 55% in size
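Chicken DT40 Tdp1-/- cells stably complemented with human TDP1 were seeded at 400 cells/well in medium containing 20 nM camptothecin, exposed to pin-transferred compounds, and grown at 37 °C for at least 48 hr. Viability was read as ATP luminescence.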
TDP1 cell noCPT = qHTS for Inhibitors of human tyrosyl-DNA phosphodiesterase 1 (TDP1): qHTS in cells in absence of CPT; Potency, µM (titrated, usually from 46.2 µM), for the others: at the top dose activity change, negative = growth inhibition, most hits filed as inhibitors; DT40 Tdp1-/- hTDP1 cells, no CPT, ATP luminescence, 48 h; 15% of 420,000 active; note: potency is the fitted concentration of half-maximal effect; nearly all actives have a fitted effect of over 55% in size
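A cellular qHTS used chicken DT40 cells lacking endogenous Tdp1 but carrying stably transfected human TDP1. Compounds were applied without camptothecin, and cell growth kinetics were judged by ATP-dependent luminescence after ≥48 hr.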
HT1080 IDH1KD tx = kills HT-1080 cells with IDH1 knockdown | AID 686971 | 2% of 360,000 active | HT-1080 IDH1 knockdown viability, ATP luminescence, 48 h | Potency, µM (doses to about 46.1 µM), without a hit: at the highest dose activity, negative = toxicity, actives largely listed as cytotoxic;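 note: potency is the fitted concentration of half-maximal effect; 0% = DMSO wells and -100% = cell-free medium wells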
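Cytotoxicity counter-line: IDH1KD HT-1080, 48 h, CellTiter-Glo. Curves classed by r2, magnitude and activity.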
IL1B secr inh = inflammasome signaling inhibition, IL-1 beta readout; AID 743279; THP-1 LPS/ATP IL-1B secretion, AlphaLISA, 16 h; hits give low values; activity change, % at 57.5 µM; 4.7% of 360,000 active; in the data active = activity change below about -50%; inconclusive = mostly about -30% to -49%
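THP-1 cells pretreated 1 hr with compounds (up to 57.5 uM final), then stimulated with LPS (250 ng/mL final) plus ATP (1.25 mM final); secreted IL-1B measured by AlphaLISA after 16 hr, decreased signal indicating inhibition.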
Starred values were filed as active, the others as inactive; ! = repeats disagree; [ ] = dose if it differs, or a comment. Only some compounds are listed: those with a hit (about 19% of all), similar ones and a draw of the others. Unless noted, calls come from the whole dose curve; as a rule, active = well fitted curve in the direction sought with a large enough effect; inconclusive = small, poorly fitted or top-dose-only effect, or another doubt; inactive = no such curve, though single readings can be large; an effect the other way counts as inactive or inconclusive. Unless noted, % is set by controls: 0 for no effect and ±100 for the full control effect.

Screening CCCCCOc1ccc(/C=C/C(=O)Nc2sc(C(C)=O)c(C)c2C(=O)OCC)cc1OC returned DT40 TDP1 CPT inconclusive and TDP1 cell noCPT 5.8µM*.
`Cc1ccc(-n2ncc3c(N4CCN(c5ccccc5)CC4)ncnc32)c(C)c1` gave HT1080-NT tox -2%, DT40 TDP1 CPT 5.8µM*, TDP1 cell noCPT 4.6µM*, HT1080 IDH1KD tx -5% and IL1B secr inh -69*.
`CCN(C(=O)c1cn(CC(C)C)c(=O)c2cc(OC)c(OC)cc12)c1cc(OC)ccc1OC` gave DT40 TDP1 CPT 13µM* and TDP1 cell noCPT 15µM*.
COc1cc(NC(=O)c2c(-c3ccccc3Cl)noc2C)c2ncccc2c1 was read as HT1080-NT tox 25%, DT40 TDP1 CPT 16µM*, TDP1 cell noCPT 16µM*, HT1080 IDH1KD tx 16% and IL1B secr inh 11.
Screening Nc1nonc1-c1noc(CCCCCN2C(=O)c3ccccc3C2=O)n1 returned HT1080-NT tox 6%, DT40 TDP1 CPT -8%, TDP1 cell noCPT -18%, HT1080 IDH1KD tx 1% and IL1B secr inh -10.
Screening O=C(Nc1nc2c(F)cc(F)cc2s1)c1ccco1 returned HT1080-NT tox 5%, DT40 TDP1 CPT -1%, TDP1 cell noCPT -28%, HT1080 IDH1KD tx -2% and IL1B secr inh 0.
For COc1ccccc1CN(CC(=O)NCc1ccc2c(c1)OCO2)C(=O)c1ccc2c(c1)OCCO2 the results were HT1080-NT tox 2%, DT40 TDP1 CPT inconclusive, TDP1 cell noCPT 21µM*, HT1080 IDH1KD tx 6% and IL1B secr inh 0.
`CC(C)C[C@@]12C(=O)N(c3cccc(Br)c3)C(=O)N1[C@H](c1ccc(F)cc1)[C@@H]1C(=O)N(C3CCCCC3)C(=O)[C@@H]12` gave HT1080-NT tox 17%, DT40 TDP1 CPT 1%, TDP1 cell noCPT -17%, HT1080 IDH1KD tx 10% and IL1B secr inh -23.
COc1cccc(NC(=O)CN(C)C(=O)c2csc3c2CCCC3)c1 was read as HT1080-NT tox 1%, DT40 TDP1 CPT -16%, TDP1 cell noCPT -20%, HT1080 IDH1KD tx 0% and IL1B secr inh -16.
`CCC(=O)N1c2ccccc2C(N(C(C)=O)c2ccccc2)CC1C` (centres undefined) gave HT1080-NT tox -5%, DT40 TDP1 CPT -9%, TDP1 cell noCPT inconclusive, HT1080 IDH1KD tx -13% and IL1B secr inh 134.
Screening COc1ccc(C2CC(c3ccc(Br)cc3)=NN2C(=O)CSC2=NCCS2)cc1 (centres undefined) returned HT1080-NT tox inconclusive, DT40 TDP1 CPT 16µM*, TDP1 cell noCPT 16µM*, HT1080 IDH1KD tx inconclusive and IL1B secr inh -65*.
Screening O=C(Nc1ccccc1O)c1ccc(Cl)cc1 returned HT1080-NT tox inconclusive, DT40 TDP1 CPT 16µM*, TDP1 cell noCPT 23µM*, HT1080 IDH1KD tx -24% and IL1B secr inh 114.
For CNC(=O)C12CC3CC(CC(Cl)(C3)C1)C2 the results were HT1080-NT tox 11%, DT40 TDP1 CPT 7%, TDP1 cell noCPT 2%, HT1080 IDH1KD tx 4% and IL1B secr inh 15.
Screening Cn1ccc(C(=O)N/N=C/c2ccncc2)n1 returned HT1080-NT tox -4%, DT40 TDP1 CPT -1%, TDP1 cell noCPT 15%, HT1080 IDH1KD tx -2% and IL1B secr inh 10.
For COc1ccccc1C(=O)N[C@@H]1c2ccccc2C2(CCN(Cc3c(O)cccc3OC)CC2)[C@H]1O the results were DT40 TDP1 CPT -8%[9.04 µM] and TDP1 cell noCPT 18µM*.
Screening COCC(=O)Nc1ccc2c(c1)OCC(=O)N2Cc1ccc(C)cc1 returned HT1080-NT tox 2%, DT40 TDP1 CPT 7%, TDP1 cell noCPT 5%, HT1080 IDH1KD tx -5% and IL1B secr inh 0.
Cc1ccccc1NC(=O)CSc1nc2ccc(NC(=O)c3ccccc3)cc2s1 was read as DT40 TDP1 CPT inconclusive and TDP1 cell noCPT 16µM*.
For CCNC(=S)NNc1nc(N2CCCCC2)nc(N2CCOCC2)n1 the results were HT1080-NT tox -4%, DT40 TDP1 CPT 4%, TDP1 cell noCPT 1%, HT1080 IDH1KD tx 3% and IL1B secr inh 17.
CCc1ccccc1NC1=NCC(=O)N1C1CCCC1 was read as HT1080-NT tox 1%, DT40 TDP1 CPT 23µM*, TDP1 cell noCPT inconclusive, HT1080 IDH1KD tx 6% and IL1B secr inh 2.
Cc1ccc(NC(=O)C2(C)CCN2C(=O)c2ccccc2CCc2ccccc2)cc1C (centres undefined) was read as HT1080-NT tox -27%, DT40 TDP1 CPT 21µM*, TDP1 cell noCPT -95%, HT1080 IDH1KD tx -25% and IL1B secr inh -16.
`CN1CCSc2ccc(C(=O)NCc3cccc(Br)c3)cc21` gave HT1080-NT tox -20%, DT40 TDP1 CPT 5%, TDP1 cell noCPT -22%, HT1080 IDH1KD tx -1% and IL1B secr inh -24.
`OC(CNCc1ccc(Cl)cc1)(c1ccccc1)c1ccc(F)cc1` (centres undefined) gave HT1080-NT tox inconclusive, DT40 TDP1 CPT inconclusive, TDP1 cell noCPT 23µM*, HT1080 IDH1KD tx inconclusive and IL1B secr inh -67*.
CCc1nc2ccc(C(=O)Nc3ccc(C(=O)N(C)C)cc3)cn2c1N(C)CCCc1ccccc1 was read as HT1080-NT tox -6%, DT40 TDP1 CPT inconclusive, TDP1 cell noCPT inconclusive, HT1080 IDH1KD tx -10% and IL1B secr inh -10.
Screening OCC[n+]1ccc(/C=C/c2c[nH]c3ccccc23)cc1 returned HT1080-NT tox -2%, DT40 TDP1 CPT 6.5µM*, TDP1 cell noCPT 5.8µM*, HT1080 IDH1KD tx -9% and IL1B secr inh 26.
Cn1c(=O)c2cc(NC(=O)Nc3cccnc3)ccc2n1-c1ccc(C(C)(C)C)cc1 was read as HT1080-NT tox 21µM*, DT40 TDP1 CPT inconclusive, TDP1 cell noCPT inconclusive, HT1080 IDH1KD tx inconclusive and IL1B secr inh -17.
CC(C)(C)c1nc(SCC(=O)N2CC(=O)Nc3ccccc32)c2ccccc2n1 was read as HT1080-NT tox 3%, DT40 TDP1 CPT 3%, TDP1 cell noCPT -27%, HT1080 IDH1KD tx 10% and IL1B secr inh 0.
For Cc1cc(N/N=C/c2c[nH]c3ccccc23)c2ccccc2n1 the results were HT1080-NT tox -1%, DT40 TDP1 CPT 4%, TDP1 cell noCPT -19%, HT1080 IDH1KD tx 0% and IL1B secr inh 12.

Screening results: PubChem, National Center for Advancing Translational Sciences (NCATS)
